High-throughput results deposited in PubChem BioAssay by National Center for Advancing Translational Sciences (NCATS).
A selection: hits, their analogues and other compounds. The true share with any hit is near 8.2%.
MCF10A rereplic: A quantitative high throughput screen for small molecules that induce DNA re-replication in MCF 10a normal breast cells; MCF 10A DNA re-replication, Hoechst nuclear intensity, 48 h; Potency, µM (doses to about 46.1 µM), for inactives: top-dose activity, positive = re-replication, actives largely listed as activators; 350,000 tested, 2.9% active; AID 624296, 2012; further: % of control where 0% means no effect; nearly all actives have a fitted effect of over 50% in size
ELG1 repair inh: qHTS screen for small molecules that inhibit ELG1-dependent DNA repair in human embryonic kidney (HEK293T) cells expressing luciferase-tagged ELG1. HEK293T ELG1-luciferase reporter, luminescence, 16 h; DNA damage induced by 5-fluorouridine. Potency, µM (series often up to 46.1 µM), inactives show at the highest dose activity change, negative = inhibition, hits mostly inhibitors. 330,000 tested, 2.3% active; further: on the % scale 0 is the no-effect control and ±100 the full control effect; nearly all actives have a fitted effect of over 55% in size
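HEK293T cells expressing luciferase-tagged ELG1 (2,000/well) received 5-Fluorouridine plus compound or DMSO for 16 hr at 37 °C. Luciferase was read by ONE-Glo luminescence after 30 min at room temperature.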
SW480 rerep: A quantitative high throughput screen for small molecules that induce DNA re-replication in SW480 colon adenocarcinoma cells; SW480 DNA re-replication, Hoechst DNA content imaging, 48 h; AID 624297, 2012; 340,000 tested, 1.8% active; Potency, µM (highest dose often 46.1 µM), inactives show top-dose re-replication activation, most hits filed as activators; further: % of control where 0% means no effect; nearly all actives have a fitted effect of over 55% in size
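Per well, 250 cells were exposed to pinned compound for 48 hr. Nuclear DNA was visualised with Hoechst (40 min, 37 C) and total object intensity recorded by fluorescence scanning.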
KB-3-1 tox: qHTS assay for MDR1-selective chemotherapeutics: Primary screen using the parental adenocarcinoma cell KB-3-1. KB-3-1 viability, CellTiter-Glo ATP luminescence, 72 h. Potency, µM (doses to about 46.1 µM), actives largely listed as cytotoxic. 400,000 tested, 1.4% active. AID 1347075, 2019; further: on the % scale 0 is the no-effect control and ±100 the full control effect; nearly all actives have a fitted effect of over 60% in size
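Luminescent ATP read-out (CellTiter-Glo) measures survival of drug-naive KB-3-1 cells after 72 h compound exposure at 37 °C. Titration series was screened from lowest to highest concentration, with DMSO vehicle plates as background controls.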
KB-V1 MDR tox: qHTS assay for MDR1-selective chemotherapeutics: Primary screen using the drug-selected MDR subline cells KB-V1. Potency, µM (top dose mostly 46.1 µM), most hits filed as cytotoxic. AID 1347076, 2019. 400,000 tested, 3.4% active. KB-V1 MDR cells viability, CellTiter-Glo, 72 h; further: on the % scale 0 is the no-effect control and ±100 the full control effect; nearly all actives have a fitted effect of over 60% in size
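Cytotoxicity via CellTiter-Glo luminescence after 72 h compound exposure at 37 degrees C. Cells: drug-selected KB-V1 line, DMEM phenol-red free plus 10% FBS. Compounds tested at multiple concentrations; normalized data fitted to concentration-effect curves.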
* = called active by the depositor; i = inactive; ? = inconclusive; / = no result given; ! = a repeat was not active; [ ] = remark or other dose. The call rests on the fitted dose curve; in most records, active means well fitted curve in the direction sought with a large enough effect; inconclusive means small, poorly fitted or top-dose-only effect, or another doubt; inactive means no such curve, though single readings can be large; an effect the other way counts as inactive or inconclusive. Potency means the concentration at half of the fitted maximal effect.

SMILES	MCF10A rereplic	ELG1 repair inh	SW480 rerep	KB-3-1 tox	KB-V1 MDR tox
O=C(c1ccc(=O)n(Cc2ccccc2)n1)N1CCN(C/C=C/c2ccccc2)CC1	7%	16µM*	2%	?	i
COC(=O)c1ccc2nc(-c3cccc(Br)c3)c(Cc3ccccc3OC)n2c1	/	/	/	i	i
O=C(Cc1ccc(OCc2ccccc2)cc1)NO	/	/	/	i	i
Cn1c(NCc2ccccc2)nc2c1c(=O)n(Cc1ccc(Br)cc1)c(=O)n2C	?	21µM*	-3%[9.22 µM]	i	i
NNC(=O)c1[nH]c2ccc(Cl)cc2c1-c1ccccc1	9.2µM*	16µM*	?	?	?
CCOC(=O)c1[nH]c2ccc(OC)cc2c1NC(=O)CN1CCSCC1	-1%	?	-4%	i	i
CN(Cc1ccc(F)cc1)C(=O)c1cccc(S(=O)(=O)N2CCN(Cc3ccccc3)CC2)c1	22%	-7%	?	i	i
CCn1cc(C(=O)N2CCCC(C(=O)c3cccc(C(F)(F)F)c3)C2)cn1 (centres undefined)	/	/	/	i	?
Cn1nc(-c2ccc(Cl)cc2)c2cc(C(=O)NCCCN3CCCC3)sc21	23µM*	?	?	?	i
Cc1c(Cl)c(C(=O)NC2C3CC4CC(C3)CC2C4)nn1C (centres undefined)	13%	2%	-2%	i	15µM*
CCOC(=O)C1=C(COC(=O)CCOc2ccc(C)cc2)NC(=O)NC1C (centres undefined)	18µM*	26µM*	?	i	i
C=CCn1c(=O)c2ccccc2n2c(SCC(=O)Nc3sc(C)c(CC)c3C(=O)OCC)nnc12	?	?	-41%	i	?
O=C(CSc1nnc(-c2ccccc2)n1-c1ccc(Cl)cc1)N/N=C/c1ccco1	1%	-7%	-7%	i	16µM*
CCc1ccc(C(=O)/C=C/c2cnn(C)c2C)s1	-1%	?	-9%	?	i
COC1c2ccccc2C(=O)N1CCc1ccc(Cl)cc1 (centres undefined)	14%	?	3%	i	i
CCOC(=O)C1CCCN(C(=O)c2ccc3c(c2)N(C)C(=O)/C(=C/c2ccccc2Cl)S3)C1 (centres undefined)	?	15µM*	?	?	?
O=C(CCc1ccc(S(=O)(=O)N2CCOCC2)cc1)Nc1ccc(F)cc1[N+](=O)[O-]	8%	-20%	-4%	/	/
O=[N+]([O-])c1ccc2[nH]c(O)c(N=Nc3ccc(F)cc3)c2c1	?	-26%	?	i	i
CC1Cn2c(nnc2C23CC4CC(CC(C4)C2)C3)S1 (centres undefined)	15µM*	12%	?	i	i
COc1cc2c(cc1NC(=O)CSc1nc3ccc(C)cc3[nH]1)oc1ccccc12	5.2µM*	-5%	14%	/	/
O=C(NC1CCCC1)c1nc(-c2ccco2)oc1-c1ccccc1	/	/	/	i	i
COCCOC(=O)/C(=C\c1cc(C(C)(C)C)c(O)c(C(C)(C)C)c1)C(C)=O	3.3µM*	?	?	i	i
COc1ccc(N2C(=O)CC(NNC(=O)c3cccnc3)C2=O)cc1 (centres undefined)	1%	7%	7%	i	i
Cc1csc2c(NC3CCN(Cc4ccccc4)CC3)ncnc12	8%	-12%	-2%	i	i
Cc1ccc(NC(=S)N(C)Cc2cn(C)c3ccccc23)cc1	?	2%	-2%	i	21µM*
SMILES	MCF10A rereplic	ELG1 repair inh	SW480 rerep	KB-3-1 tox	KB-V1 MDR tox
COC(=O)c1nn(Cc2ccccc2)c(=O)c2ccccc12	12%	-3%	-2%	i	16µM*
COc1cccc(CC(NC(C)=O)C(=O)NC2CCN(c3c(Cc4ccccc4)c(C)nc4ncnn34)CC2)c1 (centres undefined)	?	?	23µM*!	?	i
Cc1ccc(Cl)cc1N1CCN(C(=O)Cn2ccc3ccccc3c2=O)CC1	?	?	-3%	i	?
O=C(NCC[C@H]1CC[C@H](NS(=O)(=O)c2ccccc2F)[C@@H](CO)O1)c1ccc(F)cc1	/	/	/	i	i
O=c1c(Cl)c(N/N=C/c2ccc(Br)cc2)cnn1-c1ccccc1	7.1µM*	0%	?	i	i
C[C@H](O)[C@@H]1C(=O)N2CCc3c([nH]c4ccccc34)[C@@H]2C[C@@H]1N(C)C(=O)Nc1cc(Cl)cc(Cl)c1	/	/	/	?	i
COc1cccc(NC(=O)NC(=O)c2c(C)cc(Cl)nc2Cl)c1	-5%	7%	3%	i	i
C=CCn1c(O)c(N=Nc2ccccc2[N+](=O)[O-])c2ccccc21	/	/	/	i	i
O=C(CCNc1ccccc1)c1cccc([N+](=O)[O-])c1	3.7µM*	?	8.2µM*	i	i
Cc1ccc(N/C(SCc2ccccc2C)=C(/C#N)C(=O)NCc2ccco2)cc1C	?	-10%	3%	?	12µM*
CN(C)c1ccc(C#Cc2ccc3cc(CCO)oc(=O)c3c2)cc1	12µM*	?	?	i	i
Cc1cc(-n2c(C)cc(C(=O)CCl)c2C)no1	3.3µM*	-1%	?	?	?
CCn1nc(NC(=O)c2ccncc2)c2cc3cc(C)ccc3nc21	8.2µM*	?	?	i	i
COc1ccc(C2CC(c3ccccc3OC(C)=O)=NN2C(=O)/C=C/c2ccccc2)cc1OC (centres undefined)	12%	?	-1%	?	?
CCCCOc1ccc(C)cc1CN(CCO)CCO	-1%	1%	5%	i	i
CCOC(=O)c1c(C)oc2c1c(C=NCc1ccccn1)c(O)c1ccccc12	12µM*	18µM*	?	?	?
CC1=NN(C(=O)c2ccc(Cn3nc(C)c([N+](=O)[O-])c3C)cc2)C(O)(C(F)(F)F)C1 (centres undefined)	?	-16%	16%	i	9.2µM*
CSc1cccc(NC(=S)N(CCCN2CCCC2)Cc2cccn2Cc2ccc(Cl)cc2)c1	21µM*	-24%	?	i	18µM*
N#CC(C#N)=C1C=CC=CN1/C(=C\c1ccco1)C(=O)c1ccc(Cl)cc1	1.6µM*	?	2.6µM*	i	i
CCN1c2ccccc2-c2nc(SCC(=O)NCc3ccc(C)cc3)ncc2S1(=O)=O	/	/	/	i	i
C=C1CC[C@@H]2[C@](C)(CCC[C@@]2(C)/C=C/[C@@H](O)C(C)(C)O)[C@H]1CC(=O)NCCS(=O)(=O)O	0%	/	?	i	?
CC1CCN(C(=O)c2[nH]cnc2C(=O)Nc2cccc(Cl)c2)CC1	24%	-22%	-8%	i	i
